According to the supplement of paper PMC6555819:

Legend:
Assay in all cases: PBM binding z-score (relative to random genomic background probes); higher = stronger binding; sequences stand for … in GC…GCGATTGACAGCGTAGAATGAAGG
[1] = system: RARb homodimer (NR concentration 270 nM)
In short: (§1)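 The probes on custom Agilent 4×180K protein-binding microarrays were double-stranded, with 34-nt variable regions bearing direct-repeat seeds, single-nucleotide variants, half-site ablations and random human genomic background sequences. Incubation lasted 1 h with ligand-free nuclear receptor dimers in PBS pH 7.4, 2% milk, 0.02% Triton X-100, 1 mM DTT, 0.2 mg/mL BSA and 0.4 mg/ml salmon testes DNA. Antibodies against each partner (one per run) detected bound dimers, and fluorescence scans were regression-normalized. Binding z-scores take the random background probes as reference.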

[2] = system: RARg:RXRa (NR concentration 270 nM, RXRa partner concentration 90 nM)
In short: as §1

[3] = system: RARg homodimer (NR concentration 270 nM)
In short: as §1

[4] = system: RXRa DBDmut IVT, anti-RXR (DBD mutation: RXRa K156A/R161A, NR concentration 90 nM)
In short: as §1

[5] = system: RXRa homodimer (NR concentration 180 nM)
In short: as §1

[6] = system: THRa:RXRa (NR concentration 90 nM, RXRa partner concentration 90 nM)
In short: as §1

[7] = system: THRa homodimer (NR concentration 90 nM)
In short: as §1

[8] = system: VDR homodimer (NR concentration 270 nM)
In short: as §1

Sequence | PBM binding z-score [1] | PBM binding z-score [2] | PBM binding z-score [3] | PBM binding z-score [4] | PBM binding z-score [5] | PBM binding z-score [6] | PBM binding z-score [7] | PBM binding z-score [8]
AGAATGAGGTTACACGTAGATCAGGGAAGAAAGT | 1.16 | 2.34 | 1.89 | 1.23 | 2.3 | 2.75 | 1.12 | 0.772
CTATGGAGGTTAAGGGGGTCATTCAGTTTGAAAG | 4.08 | 5.71 | 4.46 | 3.59 | 6.48 | 4.04 | 2.95 | 6.81
CGAACTACGTCACCAGGACAGTGAAGAGGTTGGA | 0.196 | 0.119 | 0.277 | -0.206 | 0.256 | 1.27 | 0.657 | 0.0213
AGATGTAGGTTAGGGTCATTCAGAAAGTAGGGAA | 3.52 | 3.98 | 3 | 2.56 | 4.81 | 3.92 | 3.4 | 4.44
AGAATGAGGTTACCAAAGATCAGTGAAACGCTTG | 0.66 | 2.09 | 1.51 | 1.14 | 2.67 | 2.65 | 0.639 | 0.206
CAAACTAGGTCAAAGGTCAAAGACGAGCCAACCA | 5.19 | 9.13 | 7.66 | 2.8 | 10.6 | 4.79 | 1.57 | 3.33
CGAACTATGTCACCAGGACAGTGAAGAGGTTGGA | 0.797 | 0.591 | 0.719 | -0.0649 | 0.602 | 1.66 | 0.878 | 0.455
AGATTGAGGTTACCAAAGATCAGGGAAACGCTTG | 0.91 | 2.15 | 1.94 | 1.36 | 2.81 | 2.91 | 1 | 0.381
CGTCCAAGGTCAGATAGGTCAGTGAATGCCGAGT | 4.84 | 5.45 | 6.04 | 3.06 | 4.4 | 3.73 | 1.92 | 3.28
ATCGAAAGGTCGTGAGGTGTGTATACAGAAAGGC | 2.68 | 4.5 | 4.17 | 1.67 | 4.81 | 2.44 | -0.109 | 1.16
GATTCAGGGTCAGCTAGAGGCCAGAGTATGGAAA | 3.87 | 7 | 5.09 | 1.93 | 4.72 | 3.52 | 1.01 | 0.938
CGAACTAGGTCAAAGGACCGTGAAAGGCGACGTA | 2.22 | 3.5 | 4.44 | 1.42 | 2.86 | 2.23 | 0.043 | 0.238
CCTACTGGGGCAAAGGTCATTGATTCCAATGCTC | 4.6 | 6.11 | 4.61 | 0.782 | 6.93 | 3.66 | 0.71 | 1.92
CACACTAGGTCAAGAGGTCAAAGTCCGCTTCCCG | 5.71 | 8.04 | 7.49 | 3.09 | 8.05 | 4.5 | 3.03 | 4.78
CCTAGCAGGCCACGGTCACTCAAGCATTTCGCTT | 1.74 | 0.739 | 1.19 | 0.229 | 0.221 | 0.45 | 0.288 | -0.0513
ACTAGTTGCTCAGCTGAGGTCACACACAATTCGG | 3.77 | 3.37 | 2.72 | 1.09 | 3.6 | 4.23 | 4.94 | 3.14
AGTCAAAGTTCATCTTGGTAACGTAAGATATGCT | 4.03 | 5.43 | 5.84 | 4.52 | 4.52 | 2.03 | -0.478 | 4.88
CGAACTAGGTCAAAGGACACTGAAAGGCGACGTA | 3.06 | 4.19 | 4.7 | 1.6 | 3.12 | 2.69 | 0.861 | 0.852
ATATGTAGGTAAGGGTCATTCAGAAAGTAGGGAA | 3.55 | 4.21 | 3.2 | 2.15 | 4.88 | 3.01 | 1.15 | 3.13
CGAACTAGGTGAAAGGACAGTGAAAGGCGACGTA | 1.15 | 0.833 | 1.07 | -0.365 | 0.373 | 0.672 | -0.413 | -0.349
CGCCCAAGGTCAGCAGGTCAGTGAAAGCGACGTG | 4.99 | 6.47 | 6.63 | 2.48 | 5.3 | 3.63 | 2.02 | 1.38
TCTTGTAGATCAAAGGTTAAGACAGCCGAAGCCT | 1.45 | 1.94 | 1.05 | 0.925 | 3.08 | 1.24 | -0.0838 | 0.141
CTATGTATGTTAAGGGGGTCATTCAGTTTGAAAG | 3.92 | 4.71 | 3.61 | 3.03 | 5.44 | 3.91 | 2.88 | 6.32
CAGAGTAGGTTACGAGGGGGCATTCAGTGCGAAT | 2.26 | 3.13 | 2.84 | 1.78 | 2.2 | 3.68 | 1.15 | 4.2
CGAACTAGGTCACCAGGACAGTCAAGAGGTTGGA | 3.44 | 4.37 | 5.18 | 1.24 | 3.33 | 3.46 | 1.89 | 0.612
ATGGAAAGGTCGTGAGGTGAGTATACAGAAAGGC | 3.62 | 4.95 | 4.67 | 1.52 | 5.97 | 3.82 | 2.1 | 1.72
CGAACTAGGTCAAAGGACAGTGAGAGGCGACGTA | 3.04 | 3.93 | 4.52 | 1.67 | 3.04 | 2.62 | 0.63 | 0.723
CTATGTAGGTTAATGGGGTCATTCAGTTTGAAAG | 3.6 | 4.72 | 3.17 | 3.07 | 6.2 | 4.28 | 3.09 | 7.21
